Source: the supplement of paper PMC11732987, “Enantioselective OTUD7B fragment discovery through chemoproteomics screening and high-throughput optimisation” (Communications Chemistry, 2025)

Tests used:
Assay in all cases: log2 ratio of Biotin-Ahx-Ub-VS probe labelling (fragment/DMSO); higher = less target engagement (more negative = stronger competition), active = hit call of the paper (q ≤ 0.05, log2 ratio ≤ -1)
Settings in all cases: compound concentration: 200 uM; treatment time: 3 h
[1] = molecular target: T1, USP42 (UniProt Q9H9J4)
T1 sequence (whole entry): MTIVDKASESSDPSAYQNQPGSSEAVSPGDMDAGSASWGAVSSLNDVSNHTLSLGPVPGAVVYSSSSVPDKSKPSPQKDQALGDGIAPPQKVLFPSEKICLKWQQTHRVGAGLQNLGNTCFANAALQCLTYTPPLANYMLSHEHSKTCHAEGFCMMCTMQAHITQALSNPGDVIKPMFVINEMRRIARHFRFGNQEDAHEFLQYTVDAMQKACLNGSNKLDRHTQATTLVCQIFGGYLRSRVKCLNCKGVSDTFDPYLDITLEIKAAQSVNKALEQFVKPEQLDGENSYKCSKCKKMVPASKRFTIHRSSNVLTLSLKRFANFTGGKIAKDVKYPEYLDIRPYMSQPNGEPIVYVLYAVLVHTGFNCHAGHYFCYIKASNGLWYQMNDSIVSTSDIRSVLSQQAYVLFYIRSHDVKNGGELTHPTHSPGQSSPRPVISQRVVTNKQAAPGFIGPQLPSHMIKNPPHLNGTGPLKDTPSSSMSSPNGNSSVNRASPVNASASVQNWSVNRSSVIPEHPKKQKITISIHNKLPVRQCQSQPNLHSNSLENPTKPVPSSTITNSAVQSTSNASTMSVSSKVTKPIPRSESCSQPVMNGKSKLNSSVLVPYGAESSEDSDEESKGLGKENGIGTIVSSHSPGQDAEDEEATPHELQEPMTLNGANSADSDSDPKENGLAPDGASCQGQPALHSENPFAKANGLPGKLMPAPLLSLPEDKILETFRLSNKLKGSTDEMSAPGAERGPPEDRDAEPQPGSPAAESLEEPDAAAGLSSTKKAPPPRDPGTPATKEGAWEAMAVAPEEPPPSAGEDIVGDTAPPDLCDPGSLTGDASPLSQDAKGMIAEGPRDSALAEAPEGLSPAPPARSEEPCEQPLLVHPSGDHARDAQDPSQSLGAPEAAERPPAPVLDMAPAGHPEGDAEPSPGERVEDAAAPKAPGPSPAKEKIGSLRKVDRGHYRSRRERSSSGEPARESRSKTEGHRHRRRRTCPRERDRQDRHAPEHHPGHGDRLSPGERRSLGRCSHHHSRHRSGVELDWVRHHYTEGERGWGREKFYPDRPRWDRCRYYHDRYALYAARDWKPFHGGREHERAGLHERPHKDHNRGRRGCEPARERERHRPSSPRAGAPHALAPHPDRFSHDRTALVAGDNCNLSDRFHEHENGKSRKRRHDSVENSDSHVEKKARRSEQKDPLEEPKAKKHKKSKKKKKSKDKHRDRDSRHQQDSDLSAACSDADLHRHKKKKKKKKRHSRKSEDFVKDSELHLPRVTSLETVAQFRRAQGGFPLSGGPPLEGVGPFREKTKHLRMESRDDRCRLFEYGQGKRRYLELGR
Summary of the method: (§1)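 Labelling with Biotin-Ahx-Ub-VS (0.5 µM final, 1 h) followed a 3 h triplicate treatment of HEK293T lysate (495 µg per sample, Tris/CHAPS/IGEPAL buffer with protease inhibitors) with fragment at 200 µM or vehicle. Labelled DUBs were NeutrAvidin-enriched, digested with LysC and trypsin, and run by diaPASEF LC-MS/MS. The values, average log2 fragment/vehicle ratios by unpaired t-test, come from global-median-normalised Spectronaut label-free quantities. Proteins with ≥2 unique peptides were used.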

[2] = molecular target: USP46 (UniProt P62068)
Summary of the method: as §1

[3] = molecular target: T2, USP47 (UniProt Q96K76)
T2 sequence (whole entry): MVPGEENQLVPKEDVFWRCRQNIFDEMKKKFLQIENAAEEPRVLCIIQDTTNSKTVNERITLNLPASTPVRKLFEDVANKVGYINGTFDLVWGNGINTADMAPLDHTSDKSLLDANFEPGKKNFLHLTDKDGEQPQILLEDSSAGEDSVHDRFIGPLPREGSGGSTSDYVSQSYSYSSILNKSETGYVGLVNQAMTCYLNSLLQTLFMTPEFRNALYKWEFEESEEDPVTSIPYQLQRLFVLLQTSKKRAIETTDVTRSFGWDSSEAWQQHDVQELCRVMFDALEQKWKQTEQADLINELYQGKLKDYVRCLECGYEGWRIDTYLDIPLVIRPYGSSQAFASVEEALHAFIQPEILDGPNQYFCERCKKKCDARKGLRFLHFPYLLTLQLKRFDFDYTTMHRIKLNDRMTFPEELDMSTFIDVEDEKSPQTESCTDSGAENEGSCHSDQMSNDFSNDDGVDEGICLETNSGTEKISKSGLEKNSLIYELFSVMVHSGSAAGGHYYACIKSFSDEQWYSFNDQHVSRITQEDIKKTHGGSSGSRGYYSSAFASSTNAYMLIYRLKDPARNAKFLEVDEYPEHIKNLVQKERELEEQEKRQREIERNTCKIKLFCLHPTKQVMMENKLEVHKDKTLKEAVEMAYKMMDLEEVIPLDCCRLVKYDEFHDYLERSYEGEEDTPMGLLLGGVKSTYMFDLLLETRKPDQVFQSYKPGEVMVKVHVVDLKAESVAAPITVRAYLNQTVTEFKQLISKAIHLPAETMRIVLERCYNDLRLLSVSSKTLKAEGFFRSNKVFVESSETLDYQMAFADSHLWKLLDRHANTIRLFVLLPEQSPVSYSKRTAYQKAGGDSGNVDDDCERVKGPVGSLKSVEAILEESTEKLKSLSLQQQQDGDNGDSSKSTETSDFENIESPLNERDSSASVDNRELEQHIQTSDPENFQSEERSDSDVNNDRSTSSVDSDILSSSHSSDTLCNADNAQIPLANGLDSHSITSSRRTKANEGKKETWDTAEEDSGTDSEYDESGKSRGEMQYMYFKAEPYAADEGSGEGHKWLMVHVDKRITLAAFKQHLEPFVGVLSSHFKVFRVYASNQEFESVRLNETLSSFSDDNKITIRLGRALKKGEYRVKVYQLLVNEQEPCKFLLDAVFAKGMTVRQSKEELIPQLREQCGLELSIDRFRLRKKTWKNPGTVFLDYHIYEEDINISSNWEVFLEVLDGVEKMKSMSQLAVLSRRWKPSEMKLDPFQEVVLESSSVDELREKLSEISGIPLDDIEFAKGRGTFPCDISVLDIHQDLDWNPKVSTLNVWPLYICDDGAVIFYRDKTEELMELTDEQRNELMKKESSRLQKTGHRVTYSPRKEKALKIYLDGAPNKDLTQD
Summary of the method: as §1

[4] = molecular target: T3, USP48 (UniProt Q86UV5)
T3 sequence (whole entry): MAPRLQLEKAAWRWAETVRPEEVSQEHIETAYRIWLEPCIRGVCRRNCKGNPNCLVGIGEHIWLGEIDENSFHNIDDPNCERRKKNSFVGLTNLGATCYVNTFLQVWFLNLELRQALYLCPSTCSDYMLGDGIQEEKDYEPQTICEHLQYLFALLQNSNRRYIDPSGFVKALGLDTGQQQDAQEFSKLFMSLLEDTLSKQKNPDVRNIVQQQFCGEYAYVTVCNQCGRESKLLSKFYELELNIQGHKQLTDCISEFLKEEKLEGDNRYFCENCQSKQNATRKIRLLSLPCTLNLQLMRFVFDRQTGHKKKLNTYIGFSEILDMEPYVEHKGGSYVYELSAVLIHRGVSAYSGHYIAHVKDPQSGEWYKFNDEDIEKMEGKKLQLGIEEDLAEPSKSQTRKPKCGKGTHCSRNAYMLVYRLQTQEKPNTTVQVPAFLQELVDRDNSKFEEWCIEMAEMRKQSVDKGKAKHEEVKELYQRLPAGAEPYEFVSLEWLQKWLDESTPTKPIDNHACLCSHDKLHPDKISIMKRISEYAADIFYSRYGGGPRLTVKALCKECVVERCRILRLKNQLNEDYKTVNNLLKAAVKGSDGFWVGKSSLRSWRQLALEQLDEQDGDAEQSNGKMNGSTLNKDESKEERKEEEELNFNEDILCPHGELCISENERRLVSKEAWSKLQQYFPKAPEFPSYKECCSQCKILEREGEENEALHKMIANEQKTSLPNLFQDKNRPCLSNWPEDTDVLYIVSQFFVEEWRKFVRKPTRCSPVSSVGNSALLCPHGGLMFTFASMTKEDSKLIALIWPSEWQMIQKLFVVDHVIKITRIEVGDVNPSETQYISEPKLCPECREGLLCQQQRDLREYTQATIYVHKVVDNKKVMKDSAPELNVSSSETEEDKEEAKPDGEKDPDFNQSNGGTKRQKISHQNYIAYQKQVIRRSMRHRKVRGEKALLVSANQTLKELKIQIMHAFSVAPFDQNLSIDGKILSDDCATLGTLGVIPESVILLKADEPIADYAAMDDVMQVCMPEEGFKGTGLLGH
Summary of the method: as §1

[5] = molecular target: T4, USP5 (UniProt P45974)
T4 sequence (whole entry): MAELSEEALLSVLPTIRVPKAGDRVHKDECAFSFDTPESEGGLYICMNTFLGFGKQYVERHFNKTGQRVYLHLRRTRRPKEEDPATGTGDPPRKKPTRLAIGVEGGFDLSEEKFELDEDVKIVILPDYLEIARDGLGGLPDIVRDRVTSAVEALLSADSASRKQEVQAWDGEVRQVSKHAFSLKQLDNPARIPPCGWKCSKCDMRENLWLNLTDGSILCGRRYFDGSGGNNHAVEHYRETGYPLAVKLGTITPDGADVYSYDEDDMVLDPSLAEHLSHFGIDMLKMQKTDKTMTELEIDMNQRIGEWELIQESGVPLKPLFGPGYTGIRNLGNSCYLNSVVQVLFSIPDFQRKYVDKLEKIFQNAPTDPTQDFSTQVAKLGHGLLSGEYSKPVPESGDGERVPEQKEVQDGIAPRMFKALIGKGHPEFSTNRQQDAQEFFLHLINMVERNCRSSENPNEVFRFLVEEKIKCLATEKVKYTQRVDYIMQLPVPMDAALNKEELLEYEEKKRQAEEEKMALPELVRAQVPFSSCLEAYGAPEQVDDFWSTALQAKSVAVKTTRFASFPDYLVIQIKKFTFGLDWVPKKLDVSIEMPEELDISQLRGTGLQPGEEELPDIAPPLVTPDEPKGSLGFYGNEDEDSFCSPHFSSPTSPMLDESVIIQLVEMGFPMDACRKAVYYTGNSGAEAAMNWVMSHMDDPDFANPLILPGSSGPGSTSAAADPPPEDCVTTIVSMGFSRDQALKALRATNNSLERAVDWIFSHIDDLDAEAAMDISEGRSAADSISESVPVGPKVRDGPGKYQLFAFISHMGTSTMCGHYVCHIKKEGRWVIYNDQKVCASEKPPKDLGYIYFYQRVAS
Summary of the method: as §1

[6] = molecular target: USP54 (UniProt Q70EL1)
Summary of the method: as §1

[7] = molecular target: USP7 (UniProt Q93009)
Summary of the method: as §1

[8] = molecular target: T5, USP8 (UniProt P40818)
T5 sequence (whole entry): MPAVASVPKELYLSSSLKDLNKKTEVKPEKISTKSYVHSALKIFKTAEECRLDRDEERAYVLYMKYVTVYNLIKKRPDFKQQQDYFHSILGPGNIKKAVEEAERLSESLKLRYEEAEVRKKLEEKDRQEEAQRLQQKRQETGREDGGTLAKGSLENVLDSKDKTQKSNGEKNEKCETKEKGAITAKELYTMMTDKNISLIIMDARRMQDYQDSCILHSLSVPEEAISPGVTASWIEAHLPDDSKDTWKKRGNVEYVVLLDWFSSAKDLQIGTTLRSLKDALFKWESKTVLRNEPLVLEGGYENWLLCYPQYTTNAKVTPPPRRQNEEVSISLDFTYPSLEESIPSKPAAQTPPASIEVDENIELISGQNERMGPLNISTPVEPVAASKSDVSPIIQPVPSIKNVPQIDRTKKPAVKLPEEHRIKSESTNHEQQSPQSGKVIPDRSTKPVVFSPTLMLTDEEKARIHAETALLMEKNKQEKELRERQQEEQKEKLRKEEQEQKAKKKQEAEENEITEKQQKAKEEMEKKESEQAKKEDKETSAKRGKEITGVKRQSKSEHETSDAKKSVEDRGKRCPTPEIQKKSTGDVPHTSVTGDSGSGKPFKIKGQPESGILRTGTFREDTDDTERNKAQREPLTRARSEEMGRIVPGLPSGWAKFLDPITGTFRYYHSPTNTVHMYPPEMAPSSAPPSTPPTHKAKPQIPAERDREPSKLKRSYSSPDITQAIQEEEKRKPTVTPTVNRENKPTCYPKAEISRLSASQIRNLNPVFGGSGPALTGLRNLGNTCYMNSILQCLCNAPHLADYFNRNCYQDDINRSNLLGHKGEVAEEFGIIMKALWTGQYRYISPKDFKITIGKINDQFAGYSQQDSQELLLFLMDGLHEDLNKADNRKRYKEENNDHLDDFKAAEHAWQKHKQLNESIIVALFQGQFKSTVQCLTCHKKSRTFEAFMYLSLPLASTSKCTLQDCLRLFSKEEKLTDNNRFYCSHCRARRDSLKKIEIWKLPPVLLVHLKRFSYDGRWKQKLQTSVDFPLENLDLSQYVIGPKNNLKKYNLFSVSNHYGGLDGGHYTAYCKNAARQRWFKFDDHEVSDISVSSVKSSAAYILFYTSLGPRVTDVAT
Summary of the method: as §1

[9] = molecular target: USP9X (UniProt Q93008)
Summary of the method: as §1

[10] = molecular target: UniProt O00487
Summary of the method: as §1

Measured: log2 ratio of Biotin-Ahx-Ub-VS probe labelling

USP54, sequence (Q70EL1 whole entry): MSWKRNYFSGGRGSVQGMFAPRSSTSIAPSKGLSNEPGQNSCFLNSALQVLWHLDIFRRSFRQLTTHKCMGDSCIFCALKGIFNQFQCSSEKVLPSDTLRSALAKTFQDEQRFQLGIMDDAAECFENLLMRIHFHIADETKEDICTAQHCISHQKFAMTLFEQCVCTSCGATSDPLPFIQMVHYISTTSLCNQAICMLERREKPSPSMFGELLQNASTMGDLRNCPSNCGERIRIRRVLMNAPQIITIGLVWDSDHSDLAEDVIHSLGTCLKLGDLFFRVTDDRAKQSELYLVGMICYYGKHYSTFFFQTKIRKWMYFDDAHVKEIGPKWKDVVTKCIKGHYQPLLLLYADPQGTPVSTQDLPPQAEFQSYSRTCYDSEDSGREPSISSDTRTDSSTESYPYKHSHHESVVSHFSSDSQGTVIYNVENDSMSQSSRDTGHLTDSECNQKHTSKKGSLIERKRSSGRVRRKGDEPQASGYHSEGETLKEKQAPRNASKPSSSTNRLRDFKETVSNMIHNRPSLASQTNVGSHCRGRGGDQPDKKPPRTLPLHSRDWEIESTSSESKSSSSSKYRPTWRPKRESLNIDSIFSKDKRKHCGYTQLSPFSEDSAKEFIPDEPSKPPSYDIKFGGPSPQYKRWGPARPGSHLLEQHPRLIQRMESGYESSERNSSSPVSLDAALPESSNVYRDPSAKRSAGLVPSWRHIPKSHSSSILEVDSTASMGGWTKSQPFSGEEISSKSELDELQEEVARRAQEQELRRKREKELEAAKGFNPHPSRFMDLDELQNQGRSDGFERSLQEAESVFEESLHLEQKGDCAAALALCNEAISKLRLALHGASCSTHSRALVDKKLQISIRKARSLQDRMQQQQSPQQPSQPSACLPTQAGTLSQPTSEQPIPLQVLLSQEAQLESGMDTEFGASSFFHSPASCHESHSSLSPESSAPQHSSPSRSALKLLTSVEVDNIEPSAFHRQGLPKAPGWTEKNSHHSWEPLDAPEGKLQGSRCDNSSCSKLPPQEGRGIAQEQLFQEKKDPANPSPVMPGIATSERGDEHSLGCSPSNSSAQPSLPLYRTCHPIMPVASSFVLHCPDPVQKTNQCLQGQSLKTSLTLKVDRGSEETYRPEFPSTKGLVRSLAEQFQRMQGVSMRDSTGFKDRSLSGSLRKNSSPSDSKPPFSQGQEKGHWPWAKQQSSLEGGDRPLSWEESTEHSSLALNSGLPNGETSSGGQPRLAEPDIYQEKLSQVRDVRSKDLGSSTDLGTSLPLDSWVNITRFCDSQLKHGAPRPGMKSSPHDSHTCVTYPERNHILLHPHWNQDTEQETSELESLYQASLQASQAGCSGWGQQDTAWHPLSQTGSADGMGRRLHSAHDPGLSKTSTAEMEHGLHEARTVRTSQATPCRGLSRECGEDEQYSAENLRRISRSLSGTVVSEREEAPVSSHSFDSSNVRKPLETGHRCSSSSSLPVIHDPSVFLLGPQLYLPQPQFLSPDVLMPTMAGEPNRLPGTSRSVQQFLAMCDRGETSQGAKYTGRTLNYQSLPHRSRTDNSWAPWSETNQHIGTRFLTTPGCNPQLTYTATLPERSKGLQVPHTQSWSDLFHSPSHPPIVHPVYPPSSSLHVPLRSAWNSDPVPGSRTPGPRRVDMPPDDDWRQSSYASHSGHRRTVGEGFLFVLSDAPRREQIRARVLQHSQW
USP7, sequence (Q93009 whole entry, looked up): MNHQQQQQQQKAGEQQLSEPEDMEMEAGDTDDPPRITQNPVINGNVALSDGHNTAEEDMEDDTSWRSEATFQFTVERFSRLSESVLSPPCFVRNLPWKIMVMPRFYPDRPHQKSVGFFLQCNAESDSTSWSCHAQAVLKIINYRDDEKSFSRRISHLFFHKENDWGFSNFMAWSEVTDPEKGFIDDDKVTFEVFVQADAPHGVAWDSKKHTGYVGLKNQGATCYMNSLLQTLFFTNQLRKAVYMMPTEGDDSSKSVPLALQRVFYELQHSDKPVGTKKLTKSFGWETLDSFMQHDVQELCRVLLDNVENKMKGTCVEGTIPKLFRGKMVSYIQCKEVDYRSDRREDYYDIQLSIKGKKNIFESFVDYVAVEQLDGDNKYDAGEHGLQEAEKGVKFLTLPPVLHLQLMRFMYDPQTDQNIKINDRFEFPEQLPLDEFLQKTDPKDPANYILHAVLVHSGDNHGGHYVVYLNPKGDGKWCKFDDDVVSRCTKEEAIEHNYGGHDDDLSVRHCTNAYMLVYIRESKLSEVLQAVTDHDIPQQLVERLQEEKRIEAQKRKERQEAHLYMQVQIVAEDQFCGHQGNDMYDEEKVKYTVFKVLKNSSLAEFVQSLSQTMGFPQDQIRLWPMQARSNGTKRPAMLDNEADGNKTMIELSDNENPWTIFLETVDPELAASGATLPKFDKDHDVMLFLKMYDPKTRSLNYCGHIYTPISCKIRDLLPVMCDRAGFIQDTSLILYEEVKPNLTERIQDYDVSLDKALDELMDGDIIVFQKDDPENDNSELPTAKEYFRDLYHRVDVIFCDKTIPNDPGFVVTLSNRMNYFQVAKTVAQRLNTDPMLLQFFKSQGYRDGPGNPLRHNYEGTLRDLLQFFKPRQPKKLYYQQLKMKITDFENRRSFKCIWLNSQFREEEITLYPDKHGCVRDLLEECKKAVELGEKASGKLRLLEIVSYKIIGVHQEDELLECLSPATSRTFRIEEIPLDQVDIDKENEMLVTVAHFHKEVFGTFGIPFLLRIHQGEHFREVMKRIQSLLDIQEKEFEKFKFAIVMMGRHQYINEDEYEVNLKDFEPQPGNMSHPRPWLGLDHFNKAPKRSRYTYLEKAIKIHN
USP46, sequence (P62068 whole entry): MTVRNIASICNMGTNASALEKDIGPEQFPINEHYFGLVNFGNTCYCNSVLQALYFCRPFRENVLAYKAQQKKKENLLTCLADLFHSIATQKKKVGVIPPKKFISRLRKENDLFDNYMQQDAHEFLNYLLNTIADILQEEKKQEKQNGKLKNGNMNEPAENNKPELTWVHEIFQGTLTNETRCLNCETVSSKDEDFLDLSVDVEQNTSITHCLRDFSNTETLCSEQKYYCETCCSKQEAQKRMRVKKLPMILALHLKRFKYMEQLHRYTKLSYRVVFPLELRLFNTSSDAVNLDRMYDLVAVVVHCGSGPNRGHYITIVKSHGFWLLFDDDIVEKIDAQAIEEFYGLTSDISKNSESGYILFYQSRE
UniProt O00487, sequence (O00487 whole entry): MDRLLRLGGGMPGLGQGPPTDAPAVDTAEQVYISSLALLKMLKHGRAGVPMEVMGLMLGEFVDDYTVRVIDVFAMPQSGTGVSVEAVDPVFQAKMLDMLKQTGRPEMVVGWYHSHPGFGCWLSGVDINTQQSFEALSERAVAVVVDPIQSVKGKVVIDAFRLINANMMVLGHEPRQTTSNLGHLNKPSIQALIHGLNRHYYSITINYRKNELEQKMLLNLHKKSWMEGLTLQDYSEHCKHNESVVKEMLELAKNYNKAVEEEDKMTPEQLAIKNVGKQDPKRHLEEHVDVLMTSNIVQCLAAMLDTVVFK

CC(NC(=O)CCl)c1noc(Cc2ccccc2)n1 (stereo not given)
inactive: [1] 0.115 | [2] -0.0371 | [3] 0.0165 | [4] -0.394 | [5] -0.388 | [6] 0.507 | [7] -0.475 | [8] -0.579 | [9] -0.262 | [10] -0.231
